The target of test [1] is Mitogen-activated protein kinase 3 (Homo sapiens) (UniProt P27361). Briefly: NVS_ENZ_hMAPK3: NovaScreen (NVS) Enzymatic Assay for human Mitogen-Activated Protein Kinase 3 (MAPK 3) (AID 2283177). The method in brief:
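Cell-free enzymatic assay with recombinant protein and specific substrate; fluorescence and electrophoretic mobility shift read-out 1 h after dosing. Primary screen duplicate at 25 uM; actives then run in concentration-response up to 50 uM, loss of signal versus DMSO.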

The target of test [2] is human MAP Kinase-Activated Protein Kinase 2 (MAPKAPK2), MAPKAPK2 (gene 9261) (UniProt P49137). The test is described as follows: NVS_ENZ_hMAPKAPK2: NovaScreen (NVS) Enzymatic Assay for human MAP Kinase-Activated Protein Kinase 2 (MAPKAPK2) (AID 2283178). The method in brief: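 Cell-free recombinant human MAPKAPK2 activity measured by fluorescence with electrophoretic mobility shift separation of substrate and product, 1 hr after dosing. Loss of signal versus DMSO; primary screen at 25 uM, concentration-response up to 50 uM.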
human MAP Kinase-Activated Protein Kinase 2 (MAPKAPK2), MAPKAPK2 (gene 9261), sequence (P49137 whole entry, looked up): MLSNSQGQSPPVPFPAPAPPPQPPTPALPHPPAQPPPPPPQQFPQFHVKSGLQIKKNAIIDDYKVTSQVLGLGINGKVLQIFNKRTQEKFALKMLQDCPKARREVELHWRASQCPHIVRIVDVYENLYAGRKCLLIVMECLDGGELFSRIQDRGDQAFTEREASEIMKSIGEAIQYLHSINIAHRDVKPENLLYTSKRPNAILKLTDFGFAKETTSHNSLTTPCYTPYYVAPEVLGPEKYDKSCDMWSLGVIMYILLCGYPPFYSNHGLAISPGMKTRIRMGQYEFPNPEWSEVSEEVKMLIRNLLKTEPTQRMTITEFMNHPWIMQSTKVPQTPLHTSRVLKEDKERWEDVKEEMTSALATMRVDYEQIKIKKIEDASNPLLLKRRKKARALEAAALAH

The target in test [3] is human Matrix Metalloproteinase-3 (MMP3), MMP3 (gene 4314) (UniProt P08254). The test is described as follows: NVS_ENZ_hMMP3: NovaScreen (NVS) Enzymatic Assay for human Matrix Metalloproteinase-3 (MMP3) (AID 2283185). In short, it runs like this:
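Cell-free recombinant human MMP3 activity, fluorescence intensity read 1 h after dosing. Primary screen duplicate at 25 uM, actives retested in concentration series; loss of signal vs DMSO baseline.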

Test [4] has as its target human Mitogen- and Stress-activated Protein Kinase-1 (Msk1), RPS6KA5 (gene 9252) (UniProt O75582). The test is described as follows: NVS_ENZ_hMsk1: NovaScreen (NVS) Enzymatic Assay for human Mitogen- and Stress-activated Protein Kinase-1 (Msk1) (AID 2283187). In short, it runs like this:
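Recombinant kinase with fluorescent substrate; product separated by electrophoretic mobility shift, read 1 h after dosing. Screened in duplicate at 25 uM; hits (e.g. ≥30% inhibition) tested in concentration–response up to 50 uM. DMSO baseline.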

Test [5] has as its target human Phosphodiesterase 4A1 (PDE4A1), PDE4A (gene 5141) (UniProt P27815). Briefly: NVS_ENZ_hPDE4A1: NovaScreen (NVS) Enzymatic Assay for human Phosphodiesterase 4A1 (PDE4A1) (AID 2283191). The method in brief: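 Cell-free recombinant human PDE4A1 with fluorescent substrate; product separated by electrophoretic mobility shift, 1 h. Screened at 25 uM, then up to 50 uM in concentration-response; loss of signal fitted against DMSO.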

Test [6] has as its target cAMP-dependent protein kinase catalytic subunit alpha (Homo sapiens) (UniProt P17612). The test is described as follows: NVS_ENZ_hPKA: NovaScreen (NVS) Enzymatic Assay for human Protein Kinase A (PKA) (AID 2283192). The method in brief: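 Recombinant human PKA with specific fluorescent substrate, product separated by electrophoretic mobility shift, read 1 h after dosing. Primary screen at 25 uM in duplicate; actives then run in concentration-response up to 50 uM, activity relative to DMSO.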

Test [7] deals with human Matrix Metalloproteinase-9 (MMP9), MMP9 (gene 4318) (UniProt P14780). Briefly: NVS_ENZ_hMMP9: NovaScreen (NVS) Enzymatic Assay for human Matrix Metalloproteinase-9 (MMP9) (AID 2283190).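 Note: cell-free recombinant MMP9 protease activity read by fluorescent substrate signal; active means inhibition seen as loss of fluorescence signal versus DMSO.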 In short, it runs like this: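 Cell-free recombinant MMP9 enzyme activity measured by fluorescence intensity 1 h after dosing. Primary screen in duplicate at 25 uM, actives followed in concentration series; loss of signal relative to DMSO.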
human Matrix Metalloproteinase-9 (MMP9), MMP9 (gene 4318), sequence (P14780 whole entry, looked up): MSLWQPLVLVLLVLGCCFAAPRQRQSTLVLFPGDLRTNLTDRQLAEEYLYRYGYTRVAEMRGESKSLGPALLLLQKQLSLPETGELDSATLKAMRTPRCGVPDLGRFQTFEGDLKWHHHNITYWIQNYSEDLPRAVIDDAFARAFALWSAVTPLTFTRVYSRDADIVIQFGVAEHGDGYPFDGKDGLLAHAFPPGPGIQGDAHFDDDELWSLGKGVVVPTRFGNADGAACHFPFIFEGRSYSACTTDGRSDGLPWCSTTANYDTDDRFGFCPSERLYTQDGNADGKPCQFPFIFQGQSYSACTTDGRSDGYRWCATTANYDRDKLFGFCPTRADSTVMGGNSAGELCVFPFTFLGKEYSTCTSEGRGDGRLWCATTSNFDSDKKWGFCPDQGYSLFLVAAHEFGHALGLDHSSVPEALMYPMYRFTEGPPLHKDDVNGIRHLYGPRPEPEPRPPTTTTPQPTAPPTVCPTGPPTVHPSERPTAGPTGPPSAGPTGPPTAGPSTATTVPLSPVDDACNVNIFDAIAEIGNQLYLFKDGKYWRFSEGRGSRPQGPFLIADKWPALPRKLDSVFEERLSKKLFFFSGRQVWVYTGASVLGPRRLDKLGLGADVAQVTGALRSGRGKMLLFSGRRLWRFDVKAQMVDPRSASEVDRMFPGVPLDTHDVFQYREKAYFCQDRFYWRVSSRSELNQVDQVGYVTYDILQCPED

Test [8] deals with human Phosphodiesterase 5 (PDE5), PDE5A (gene 8654) (UniProt O76074). The test is described as follows: NVS_ENZ_hPDE5: NovaScreen (NVS) Enzymatic Assay for human Phosphodiesterase 5 (PDE5) (AID 2283194). In short, it runs like this:
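Recombinant human PDE5 with specific substrate, read 1 h after dosing by fluorescence with electrophoretic mobility-shift separation of substrate and product. Initial single-concentration duplicate screen at 25 uM, actives followed in concentration series; loss of activity versus DMSO.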

The target in test [9] is Collagenase 3 (Homo sapiens) (UniProt P45452). The test is described as follows: NVS_ENZ_hMMP13: NovaScreen (NVS) Enzymatic Assay for human Matrix Metalloproteinase-13 (MMP13) (AID 2283182). In short, it runs like this:
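Recombinant MMP13 cleaving fluorescent substrate, cell-free, measured 1 h after dosing. Primary duplicate screen at 25 uM; actives tested in concentration-response up to 50 uM; loss of signal relative to DMSO.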

Test [10] addresses human LYN Proto-Oncogene, Src family Tyrosine Kinase (LynA), LYN (gene 4067) (UniProt P07948). The test is described as follows: NVS_ENZ_hLynA: NovaScreen (NVS) Enzymatic Assay for human LYN Proto-Oncogene, Src family Tyrosine Kinase (LynA) (AID 2283173). The method in brief:
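Recombinant kinase with fluorescent substrate; product separated from substrate by electrophoretic mobility shift and read 1 h after dosing. Duplicate screen at 25 uM, then concentration-response up to 50 uM; activity scored as signal loss against DMSO.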

Results filed as inconclusive are left out. Active and inactive are the calls of the source. Rule for the calls: active = hit-call score of the fitted dose curve at least 0.9, where 1 is the maximum; inconclusive = response in the unintended direction; inactive = score below 0.9.

human Phosphodiesterase 4A1 (PDE4A1), PDE4A (gene 5141), sequence (P27815 whole entry, looked up): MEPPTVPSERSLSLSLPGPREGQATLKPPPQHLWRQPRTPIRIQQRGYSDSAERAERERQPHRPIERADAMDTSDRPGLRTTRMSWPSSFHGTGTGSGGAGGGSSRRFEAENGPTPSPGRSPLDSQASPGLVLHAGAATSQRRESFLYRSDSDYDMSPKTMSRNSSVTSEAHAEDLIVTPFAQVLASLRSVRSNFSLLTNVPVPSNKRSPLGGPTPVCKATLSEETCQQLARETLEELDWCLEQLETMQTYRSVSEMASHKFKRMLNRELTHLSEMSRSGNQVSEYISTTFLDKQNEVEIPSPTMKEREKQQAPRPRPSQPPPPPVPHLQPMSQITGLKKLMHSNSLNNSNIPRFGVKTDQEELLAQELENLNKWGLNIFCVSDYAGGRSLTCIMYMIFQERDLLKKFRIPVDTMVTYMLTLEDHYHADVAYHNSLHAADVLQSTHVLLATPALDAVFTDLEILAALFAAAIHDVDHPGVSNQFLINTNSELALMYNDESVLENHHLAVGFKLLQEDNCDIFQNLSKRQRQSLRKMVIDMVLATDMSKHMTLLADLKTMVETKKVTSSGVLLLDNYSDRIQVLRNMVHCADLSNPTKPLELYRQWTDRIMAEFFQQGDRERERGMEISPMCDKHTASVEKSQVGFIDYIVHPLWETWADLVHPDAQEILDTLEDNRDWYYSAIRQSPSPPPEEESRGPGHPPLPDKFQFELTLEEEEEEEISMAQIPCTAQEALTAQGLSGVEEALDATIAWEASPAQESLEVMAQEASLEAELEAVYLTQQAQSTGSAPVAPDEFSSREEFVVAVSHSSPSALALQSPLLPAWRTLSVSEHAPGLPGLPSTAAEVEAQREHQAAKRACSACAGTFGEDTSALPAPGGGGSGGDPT
Mitogen-activated protein kinase 3 (Homo sapiens), sequence (P27361 whole entry, looked up): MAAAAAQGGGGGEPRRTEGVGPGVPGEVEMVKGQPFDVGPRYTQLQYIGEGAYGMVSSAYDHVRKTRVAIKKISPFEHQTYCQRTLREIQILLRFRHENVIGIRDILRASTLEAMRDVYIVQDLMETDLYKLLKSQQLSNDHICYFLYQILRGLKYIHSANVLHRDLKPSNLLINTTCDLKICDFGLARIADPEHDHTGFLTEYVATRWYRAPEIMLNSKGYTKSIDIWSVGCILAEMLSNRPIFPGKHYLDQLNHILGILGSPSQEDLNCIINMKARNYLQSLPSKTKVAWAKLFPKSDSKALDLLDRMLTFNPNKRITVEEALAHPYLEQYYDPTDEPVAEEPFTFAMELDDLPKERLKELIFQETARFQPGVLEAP
human Mitogen- and Stress-activated Protein Kinase-1 (Msk1), RPS6KA5 (gene 9252), sequence (O75582 whole entry, looked up): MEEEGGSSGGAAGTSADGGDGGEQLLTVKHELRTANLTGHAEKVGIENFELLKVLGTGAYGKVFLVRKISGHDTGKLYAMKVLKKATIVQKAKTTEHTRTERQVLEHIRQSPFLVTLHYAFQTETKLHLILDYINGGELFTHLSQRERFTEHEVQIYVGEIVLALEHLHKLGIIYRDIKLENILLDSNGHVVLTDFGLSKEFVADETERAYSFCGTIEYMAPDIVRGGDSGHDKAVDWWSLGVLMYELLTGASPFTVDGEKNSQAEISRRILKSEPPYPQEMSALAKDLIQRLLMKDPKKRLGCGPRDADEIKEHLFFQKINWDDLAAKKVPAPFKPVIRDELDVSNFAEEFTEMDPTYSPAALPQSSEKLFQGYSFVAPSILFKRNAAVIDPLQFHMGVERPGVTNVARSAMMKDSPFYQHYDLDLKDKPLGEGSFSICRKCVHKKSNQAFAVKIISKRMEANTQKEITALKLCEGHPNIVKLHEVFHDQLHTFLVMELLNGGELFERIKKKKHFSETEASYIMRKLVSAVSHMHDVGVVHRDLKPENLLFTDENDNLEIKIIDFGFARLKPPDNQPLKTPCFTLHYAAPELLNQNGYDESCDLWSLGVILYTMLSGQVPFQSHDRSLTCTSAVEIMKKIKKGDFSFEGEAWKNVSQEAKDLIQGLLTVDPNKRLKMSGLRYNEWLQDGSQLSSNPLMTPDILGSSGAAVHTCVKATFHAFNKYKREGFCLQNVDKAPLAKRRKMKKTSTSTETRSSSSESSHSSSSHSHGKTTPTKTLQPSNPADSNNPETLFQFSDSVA
human Matrix Metalloproteinase-3 (MMP3), MMP3 (gene 4314), sequence (P08254 whole entry, looked up): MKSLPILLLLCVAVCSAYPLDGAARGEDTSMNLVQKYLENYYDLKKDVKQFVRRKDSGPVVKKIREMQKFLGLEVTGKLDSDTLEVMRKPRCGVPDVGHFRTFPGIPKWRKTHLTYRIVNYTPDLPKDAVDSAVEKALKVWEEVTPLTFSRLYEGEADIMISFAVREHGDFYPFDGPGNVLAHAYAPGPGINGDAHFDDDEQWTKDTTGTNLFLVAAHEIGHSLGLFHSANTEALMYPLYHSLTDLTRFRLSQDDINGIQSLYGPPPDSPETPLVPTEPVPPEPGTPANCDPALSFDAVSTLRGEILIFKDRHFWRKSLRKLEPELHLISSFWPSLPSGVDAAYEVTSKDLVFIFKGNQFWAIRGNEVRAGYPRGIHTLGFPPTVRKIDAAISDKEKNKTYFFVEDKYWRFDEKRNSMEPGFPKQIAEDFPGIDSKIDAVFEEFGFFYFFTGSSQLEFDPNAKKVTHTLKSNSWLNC
human LYN Proto-Oncogene, Src family Tyrosine Kinase (LynA), LYN (gene 4067), sequence (P07948 whole entry, looked up): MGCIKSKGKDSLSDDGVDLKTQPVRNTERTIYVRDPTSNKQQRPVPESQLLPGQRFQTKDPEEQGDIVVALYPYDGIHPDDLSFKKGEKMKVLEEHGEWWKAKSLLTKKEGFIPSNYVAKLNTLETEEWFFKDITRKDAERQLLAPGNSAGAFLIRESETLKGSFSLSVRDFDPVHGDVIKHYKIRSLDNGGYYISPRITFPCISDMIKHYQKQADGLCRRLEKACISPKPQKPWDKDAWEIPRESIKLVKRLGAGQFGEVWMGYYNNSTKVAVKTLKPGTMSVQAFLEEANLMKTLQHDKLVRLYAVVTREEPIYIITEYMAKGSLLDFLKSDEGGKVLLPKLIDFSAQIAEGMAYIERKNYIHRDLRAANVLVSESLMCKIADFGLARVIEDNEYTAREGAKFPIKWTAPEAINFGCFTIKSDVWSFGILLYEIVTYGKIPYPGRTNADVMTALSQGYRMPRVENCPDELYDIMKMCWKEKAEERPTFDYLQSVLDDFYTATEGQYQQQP

The AC50 is the concentration giving half of the maximal activity seen. For the compound `CCCCCCCCCCCCOS(=O)(=O)O`, the AC50 is 18.1 µM (active) in test [1]; 36.7 µM (active) in test [3]; 43 µM (active) in [4]; 11.8 µM (active) in [5]; 42.4 µM (active) in test [6]. Besides, in test [2], the outcome was inactive. As for `CCCCC(CC)C(=O)O` (stereo not drawn), the outcome in [7] was inactive. On to `CS(=O)(=O)c1ccc([C@@H](CC2CCCC2)C(=O)Nc2cnccn2)cc1Cl`, for which the outcome in [5] was inactive. For the same compound, the half-maximal activity concentration (AC50) in test [8] is 8.2 µM (active).

Consider `CCCCCC(C)OC(=O)COc1ccc(Cl)c2cccnc12` (stereo not drawn), for which, in [8], the compound was called inactive. On to `CCCCCCCCCCCCCCC`, for which the outcome in test [9] was inactive. For the compound `CCCCCCCCCCCCCCCCCC[N+](C)(C)Cc1ccccc1`, the compound was called inactive in test [7]. Consider `O=C(c1ccccc1)c1ccccc1`, for which the result in [8] was inactive. As to `O=C1NS(=O)(=O)c2ccccc21`, in [6], the outcome was inactive. In the case of `CCOC(C)=O`, the AC50 in [7] was 4.98 µM (active). Consider `Cc1[nH]nc2c1N=C(c1ccccc1Cl)c1cc([N+](=O)[O-])ccc1N2`, for which the AC50 is 25 µM (active) in [10], 25 µM (active) in test [1] and 16.2 µM (active) in [9].

The values above are taken from PubChem BioAssay (EPA / NIEHS).
